# Data published in the supplement of paper PMC10037445.
# Whole data set: some 2,900 compounds, median “NF-kB SEAP reporter activity, fold change vs agonist alone” near 0.99, cut for the highest 2% near 2.6. The entries come from a sample that favours the highest values as a whole.
# How the values were obtained:
# RAW-Dual [1] = assay: NF-kB SEAP reporter activity, fold change vs agonist alone; higher = enhanced NF-kB activity
# In short: (§1)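 RAW-Dual macrophages were seeded in DMEM at 50,000 cells/well in 384-well plates, given 50 nL of library stock by pin tool, and given a PRR agonist 1 h later. Plates were held at 37 °C, 5% CO2 for 20 hours, after which supernatant was read for IRF by QuantiLuc luminescence and for NF-κB by QuantiBlue absorbance at 620 nm. Reporter activity is expressed as fold change over wells that received agonist alone. A well was called cytotoxic when IncuCyte confluency fell below 70% of agonist controls in both mask sets.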
# RAW-Dual [2] = assay: NF-kB SEAP reporter activity, fold change vs agonist alone; cytotoxicity flag (confluency mask): not cytotoxic; higher = enhanced NF-kB activity
# In short: as §1
# RAW-Dual [3] = assay: NF-kB SEAP reporter activity, fold change vs agonist alone; cytotoxicity flag (confluency mask): cytotoxic (confluency <70% of control); higher = enhanced NF-kB activity
# In short: as §1
# [4] = library stock concentration (final ~1000-fold dilution): 10 mM, cytotoxicity flag (confluency mask): not cytotoxic, agonist: MPLA (TLR4) […]
# [5] = agonist: ODN 1826 (TLR9) 0.5 ug/mL
# [6] = agonist: Pam2CSK4 (TLR2/6) 0.1 ug/mL
# [7] = agonist: Pam3CSK4 (TLR2/1) 0.1 ug/mL
# [8] = library stock concentration (final ~1000-fold dilution): 10 mM, cytotoxicity flag (confluency mask): not cytotoxic, agonist: Imiquimod (TLR7) […]
structure (smiles),measurement,setting,value
COCCc1ccc(OCC(O)CNC(C)C)cc1.COCCc1ccc(OCC(O)CNC(C)C)cc1.O=C(O)CCC(=O)O (stereo not given),NF-kB SEAP reporter activity,RAW-Dual [1]; [4],1.03
COCCc1ccc(OCC(O)CNC(C)C)cc1.COCCc1ccc(OCC(O)CNC(C)C)cc1.O=C(O)CCC(=O)O (stereo not given) (library stock concentration (final ~1000-fold dilution): 10 mM),NF-kB SEAP reporter activity,RAW-Dual [2]; agonist: LPS (TLR4) 0.1 ug/mL,1.32
same,NF-kB SEAP reporter activity,RAW-Dual [2]; [5],0.801
same,NF-kB SEAP reporter activity,RAW-Dual [2]; [6],0.839
same,NF-kB SEAP reporter activity,RAW-Dual [2]; [7],0.868
NC1(C(=O)NC(CCO)c2ccc(Cl)cc2)CCN(c2ncnc3[nH]ccc23)CC1 (stereo not given),NF-kB SEAP reporter activity,RAW-Dual [1]; [8],0.829
same,NF-kB SEAP reporter activity,RAW-Dual [1]; [4],0.793
NC1(C(=O)NC(CCO)c2ccc(Cl)cc2)CCN(c2ncnc3[nH]ccc23)CC1 (stereo not given) (library stock concentration (final ~1000-fold dilution): 10 mM),NF-kB SEAP reporter activity,RAW-Dual [2]; agonist: LPS (TLR4) 0.1 ug/mL,0.9
same,NF-kB SEAP reporter activity,RAW-Dual [2]; [5],1.06
same,NF-kB SEAP reporter activity,RAW-Dual [2]; [6],0.974
same,NF-kB SEAP reporter activity,RAW-Dual [2]; [7],0.723
O=C1N=C(O)CN1N=Cc1ccc(-c2ccc([N+](=O)[O-])cc2)o1 (library stock concentration (final ~1000-fold dilution): 10 mM),NF-kB SEAP reporter activity,RAW-Dual [2]; agonist: LPS (TLR4) 0.1 ug/mL,1.06
same,NF-kB SEAP reporter activity,RAW-Dual [2]; [5],0.843
same,NF-kB SEAP reporter activity,RAW-Dual [2]; [6],0.877
same,NF-kB SEAP reporter activity,RAW-Dual [2]; [7],0.756
O=C1N=C(O)CN1N=Cc1ccc(-c2ccc([N+](=O)[O-])cc2)o1,NF-kB SEAP reporter activity,RAW-Dual [1]; [4],1.03
c1cncc(CN2CCC(n3ncc4c(N5CCOCC5)nc(-c5ccc6[nH]ccc6c5)nc43)CC2)c1,NF-kB SEAP reporter activity,RAW-Dual [1]; [8],0.96
same,NF-kB SEAP reporter activity,RAW-Dual [1]; [4],0.899
COC(=O)Nc1ccc(-c2nc(N3CCOCC3)c3cnn(C4CCN(C(=O)OC)CC4)c3n2)cc1,NF-kB SEAP reporter activity,RAW-Dual [1]; [8],0.976
same,NF-kB SEAP reporter activity,RAW-Dual [1]; [4],0.895
c1cncc(CN2CCC(n3ncc4c(N5CCOCC5)nc(-c5ccc6[nH]ccc6c5)nc43)CC2)c1 (library stock concentration (final ~1000-fold dilution): 10 mM),NF-kB SEAP reporter activity,RAW-Dual [2]; agonist: LPS (TLR4) 0.1 ug/mL,2.91
same,NF-kB SEAP reporter activity,RAW-Dual [2]; [5],0.951
same,NF-kB SEAP reporter activity,RAW-Dual [2]; [6],1.44
same,NF-kB SEAP reporter activity,RAW-Dual [2]; [7],0.777
CN1CCN(Cc2ccc(-c3cnc4[nH]cc(-c5ccc6[nH]ccc6c5)c4c3)cc2)CC1 (library stock concentration (final ~1000-fold dilution): 10 mM),NF-kB SEAP reporter activity,RAW-Dual [2]; agonist: LPS (TLR4) 0.1 ug/mL,0.216
same,NF-kB SEAP reporter activity,RAW-Dual [2]; [5],0.181
same,NF-kB SEAP reporter activity,RAW-Dual [2]; [6],0.0629
same,NF-kB SEAP reporter activity,RAW-Dual [2]; [7],0.138
CN1CCN(Cc2ccc(-c3cnc4[nH]cc(-c5ccc6[nH]ccc6c5)c4c3)cc2)CC1,NF-kB SEAP reporter activity,RAW-Dual [1]; [8],0.132
same,NF-kB SEAP reporter activity,RAW-Dual [1]; [4],0.242
COC(=O)Nc1ccc(-c2nc(N3CCOCC3)c3cnn(C4CCN(C(=O)OC)CC4)c3n2)cc1 (library stock concentration (final ~1000-fold dilution): 10 mM),NF-kB SEAP reporter activity,RAW-Dual [2]; agonist: LPS (TLR4) 0.1 ug/mL,0.888
same,NF-kB SEAP reporter activity,RAW-Dual [2]; [5],0.912
same,NF-kB SEAP reporter activity,RAW-Dual [2]; [6],0.867
same,NF-kB SEAP reporter activity,RAW-Dual [2]; [7],0.873
Cc1cnc(NC(=O)Nc2cc(Br)c(C)cc2OCC2CNCCO2)cn1 (stereo not given),NF-kB SEAP reporter activity,RAW-Dual [1]; [8],0.872
same,NF-kB SEAP reporter activity,RAW-Dual [1]; [4],0.946
Cc1cnc(NC(=O)Nc2cc(Br)c(C)cc2OCC2CNCCO2)cn1 (stereo not given) (library stock concentration (final ~1000-fold dilution): 10 mM),NF-kB SEAP reporter activity,RAW-Dual [2]; agonist: LPS (TLR4) 0.1 ug/mL,0.68
same,NF-kB SEAP reporter activity,RAW-Dual [2]; [5],0.903
same,NF-kB SEAP reporter activity,RAW-Dual [2]; [6],0.51
same,NF-kB SEAP reporter activity,RAW-Dual [2]; [7],0.818
CCC(N)CNc1ccnc(-c2cc(-c3cnn(C)c3)ccc2O)n1.Cl.Cl (stereo not given) (library stock concentration (final ~1000-fold dilution): 10 mM),NF-kB SEAP reporter activity,RAW-Dual [3]; agonist: LPS (TLR4) 0.1 ug/mL,0.267
same,NF-kB SEAP reporter activity,RAW-Dual [3]; [5],0.195
same,NF-kB SEAP reporter activity,RAW-Dual [3]; [6],0.0684
same,NF-kB SEAP reporter activity,RAW-Dual [3]; [7],0.127
CCC(N)CNc1ccnc(-c2cc(-c3cnn(C)c3)ccc2O)n1.Cl.Cl (stereo not given),NF-kB SEAP reporter activity,"RAW-Dual [1]; library stock concentration (final ~1000-fold dilution): 10 mM, cytotoxicity flag (confluency mask): cytotoxic (confluency <70% of control), agonist: Imiquimod (TLR7) […]",0.144
same,NF-kB SEAP reporter activity,"RAW-Dual [1]; library stock concentration (final ~1000-fold dilution): 10 mM, cytotoxicity flag (confluency mask): cytotoxic (confluency <70% of control), agonist: MPLA (TLR4) […]",0.254
N=C(N)NCCCCC1NC(=O)CCSSCC(C(N)=O)NC(=O)C2CCCN2C(=O)C(Cc2c[nH]c3ccccc23)NC(=O)C(CC(=O)O)NC(=O)CNC1=O (stereo not given) (library stock concentration (final ~1000-fold dilution): 10 mM water),NF-kB SEAP reporter activity,RAW-Dual [2]; agonist: LPS (TLR4) 0.1 ug/mL,1.2
same,NF-kB SEAP reporter activity,RAW-Dual [2]; [5],1.15
same,NF-kB SEAP reporter activity,RAW-Dual [2]; [6],1.24
same,NF-kB SEAP reporter activity,RAW-Dual [2]; [7],1.06
N=C(N)NCCCCC1NC(=O)CCSSCC(C(N)=O)NC(=O)C2CCCN2C(=O)C(Cc2c[nH]c3ccccc23)NC(=O)C(CC(=O)O)NC(=O)CNC1=O (stereo not given),NF-kB SEAP reporter activity,"RAW-Dual [1]; library stock concentration (final ~1000-fold dilution): 10 mM water, cytotoxicity flag (confluency mask): not cytotoxic, agonist: Imiquimod (TLR7) […]",0.957
same,NF-kB SEAP reporter activity,"RAW-Dual [1]; library stock concentration (final ~1000-fold dilution): 10 mM water, cytotoxicity flag (confluency mask): not cytotoxic, agonist: MPLA (TLR4) […]",1.11
CC(Nc1cc(F)cc(F)c1)c1cc(C(=O)N(C)C)cc2c(=O)cc(N3CCOCC3)oc12 (stereo not given) (library stock concentration (final ~1000-fold dilution): 10 mM),NF-kB SEAP reporter activity,RAW-Dual [2]; agonist: LPS (TLR4) 0.1 ug/mL,1.67
same,NF-kB SEAP reporter activity,RAW-Dual [2]; [5],1.01
same,NF-kB SEAP reporter activity,RAW-Dual [2]; [6],1.02
same,NF-kB SEAP reporter activity,RAW-Dual [2]; [7],1.13
CC(Nc1cc(F)cc(F)c1)c1cc(C(=O)N(C)C)cc2c(=O)cc(N3CCOCC3)oc12 (stereo not given),NF-kB SEAP reporter activity,RAW-Dual [1]; [8],0.569
same,NF-kB SEAP reporter activity,RAW-Dual [1]; [4],1.21
O=c1cc(N2CCOCC2)oc2c(-c3ccc4c(c3)OCCO4)csc12 (library stock concentration (final ~1000-fold dilution): 10 mM),NF-kB SEAP reporter activity,RAW-Dual [2]; agonist: LPS (TLR4) 0.1 ug/mL,6.86
same,NF-kB SEAP reporter activity,RAW-Dual [2]; [5],2.26
same,NF-kB SEAP reporter activity,RAW-Dual [2]; [6],0.957
same,NF-kB SEAP reporter activity,RAW-Dual [2]; [7],2.84
O=c1cc(N2CCOCC2)oc2c(-c3ccc4c(c3)OCCO4)csc12,NF-kB SEAP reporter activity,RAW-Dual [1]; [8],1.57
same,NF-kB SEAP reporter activity,RAW-Dual [1]; [4],2.36
CNC(C)C(=O)NC(C(=O)N1CCCC1C(=O)Nc1snnc1-c1ccccc1)C1CCCCC1 (stereo not given) (library stock concentration (final ~1000-fold dilution): 10 mM),NF-kB SEAP reporter activity,RAW-Dual [2]; agonist: LPS (TLR4) 0.1 ug/mL,0.612
same,NF-kB SEAP reporter activity,RAW-Dual [2]; [5],0.875
same,NF-kB SEAP reporter activity,RAW-Dual [2]; [6],0.972
same,NF-kB SEAP reporter activity,RAW-Dual [2]; [7],0.8
CNC(C)C(=O)NC(C(=O)N1CCCC1C(=O)Nc1snnc1-c1ccccc1)C1CCCCC1 (stereo not given),NF-kB SEAP reporter activity,RAW-Dual [1]; [8],0.887
same,NF-kB SEAP reporter activity,RAW-Dual [1]; [4],0.824
O=C(Oc1coc(CSc2ncccn2)cc1=O)c1ccc([N+](=O)[O-])cc1,NF-kB SEAP reporter activity,RAW-Dual [1]; [8],0.717
same,NF-kB SEAP reporter activity,RAW-Dual [1]; [4],1.01
O=C(Nc1ccccc1C(=O)O)c1cc(S(=O)(=O)c2ccccc2)ccc1Cl (library stock concentration (final ~1000-fold dilution): 10 mM),NF-kB SEAP reporter activity,RAW-Dual [2]; agonist: LPS (TLR4) 0.1 ug/mL,1.19
same,NF-kB SEAP reporter activity,RAW-Dual [2]; [5],0.999
same,NF-kB SEAP reporter activity,RAW-Dual [2]; [6],1.09
same,NF-kB SEAP reporter activity,RAW-Dual [2]; [7],1.13
O=C(Oc1cc(S(=O)(=O)c2ccccc2)ccc1[N+](=O)[O-])c1ccc(Cl)cc1 (library stock concentration (final ~1000-fold dilution): 10 mM),NF-kB SEAP reporter activity,RAW-Dual [2]; agonist: LPS (TLR4) 0.1 ug/mL,5.2
same,NF-kB SEAP reporter activity,RAW-Dual [2]; [5],2.09
same,NF-kB SEAP reporter activity,RAW-Dual [2]; [6],1.03
same,NF-kB SEAP reporter activity,RAW-Dual [2]; [7],1.81
